Measurements as given in PubChem BioAssay AID504467 (National Center for Advancing Translational Sciences (NCATS), 2011).
The campaign covered roughly 330,000 compounds. About 7,700 (2.3%) were called active. Not shown: some 26% with an inconclusive outcome. The sample holds actives, similar compounds and a random draw of the others, so the mix is not that of the screen. Calls follow the shape of the dose curve; as a rule, active = well fitted inhibition curve with a large enough effect; inconclusive = small, poorly fitted or top-dose-only effect, or effect the other way; inactive = flat fitted curve, though single readings scatter.

Experiment: qHTS screen for small molecules that inhibit ELG1-dependent DNA repair in human embryonic kidney (HEK293T) cells expressing luciferase-tagged ELG1; also: nearly all actives have a fitted effect of over 55% in size
Conditions: HEK293T ELG1-luciferase reporter, luminescence, 16 h, DNA damage induced by 5-fluorouridine; series mostly up to 46.1 µM; activity change, negative = inhibition: at the top concentration
Outline: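 Overnight (16 hr) co-exposure of 2,000 cells/well to 5-fluorouridine and compound at 37 °C preceded detection. Luciferase was quantified via ONE-Glo luminescence; loss of signal denotes inhibition.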
% is scaled to controls: 0 for no effect and ±100 for the full control effect; potency is read from the fitted curve at half-maximal effect.

Which “activity change, negative = inhibition” value does the source give for `Cc1noc(C)c1C(=O)OC(C)C(=O)Nc1ccc2c(c1)OCO2` (centres undefined) here?
Its value is 0.0047% (inactive).

Which “activity change, negative = inhibition” value does the source give for `Cc1cccc(N2C(=O)N3[C@H](c4ccc(F)cc4)[C@@H]4C(=O)N(C5CCCCC5)C(=O)[C@@H]4[C@]3(Cc3ccccc3)C2=O)c1` here?
Its value is -2.6% (inactive).

With `O=C(Nc1cc(-c2nc3ncccc3o2)ccc1Cl)c1ccco1` as the molecule, how does the “activity change, negative = inhibition” value read?
Its value is -14.8% (inactive).

For `COc1ccc(-c2oc3ncnc(NCCCO)c3c2-c2ccc(OC)cc2)cc1`, which Potency is on record?
The Potency was 18.3 µM (active).

Which “activity change, negative = inhibition” value does the source give for `COc1ccccc1CN1CCN(C(c2ccccc2)c2ccccc2)CC1` here?
The value was -14.1% (inactive).

Which “activity change, negative = inhibition” value does the source give for `COc1cccc(CN(C)CC(O)COC(c2ccccc2)c2ccccc2C)c1` (centres undefined) here?
The value was -14% (inactive).

With `COc1ccc2[nH]c(C(=O)N3CCN(C)CC3)c(C)c2c1` as the molecule, how does the “activity change, negative = inhibition” value read?
The value was 15.2% (inactive).

Which “activity change, negative = inhibition” value does the source give for `CC1=Nn2c(nnc2-c2ccccc2)SC1` here?
The value was 8.64% (inactive).

For `CCCCCN(C(=O)CCC(=O)OCCOc1ccc(OC)cc1)c1c(N)n(CCCC)c(=O)[nH]c1=O`, which “activity change, negative = inhibition” value is on record?
Its value is -22.2% (inactive).

For `CCn1c(O)c(N=NC(=O)c2cccc(S(=O)(=O)N3CCCCC3)c2)c2ccccc21`, which Potency is on record?
The Potency was 23.1 µM (active).

With `O=C(NNc1c2ccccc2nc2ccccc12)c1cc2ccccc2cc1O` as the molecule, how does the Potency read?
Its Potency is 13 µM (active).

Which “activity change, negative = inhibition” value does the source give for `O=c1oc2ccccc2c(NC2CCCCC2)c1NS(=O)(=O)c1ccc(Cl)cc1` here?
Its value is -0.699% (inactive).

With `O=C(NC1CCN(Cc2ccccc2)CC1)c1c(F)cccc1F` as the molecule, how does the “activity change, negative = inhibition” value read?
The value was 18.7% (inactive).

Which “activity change, negative = inhibition” value does the source give for `CCOc1ccc(CN2CCCN(C)CC2)cc1` here?
Its value is 9.71% (inactive).

For `O=C(Nc1ccc2nc3n(c(=O)c2c1)CCCCC3)c1ccccc1Cl`, which “activity change, negative = inhibition” value is on record?
Its value is -2.19% (inactive).

For `Brc1ccc2c(c1)[C@H]1OCC[C@H]1[C@@H](c1cccs1)N2`, which Potency is on record?
Its Potency is 20.6 µM (active).

For `Cc1cccc2cc(CN(Cc3nnnn3Cc3ccccc3)C3CCCC3)c(=O)[nH]c12`, which Potency is on record?
Its Potency is 20.6 µM (active).

With `COc1ccc(Nc2ncnc3sc(-c4ccccc4)cc23)c(OC)c1` as the molecule, how does the “activity change, negative = inhibition” value read?
Its value is -10.3% (inactive).

With `COc1ccccc1NS(=O)(=O)c1ccc(C)c(C(=O)NNC(=O)c2csc(N3CCOCC3)n2)c1` as the molecule, how does the “activity change, negative = inhibition” value read?
The value was 4.5% (inactive).

For `Cc1ccc(N2CCN(c3ccc([N+](=O)[O-])cn3)CC2)c(C)c1`, which “activity change, negative = inhibition” value is on record?
The value was -15.6% (inactive).

Which “activity change, negative = inhibition” value does the source give for `Cc1noc(C)c1C(=O)NCC1COc2ccccc2O1` (centres undefined) here?
The value was 0.0743% (inactive).

With `CCc1cccc(NC(=O)CCCN2C(=O)C(c3ccccc3)Oc3cccnc32)c1` (centres undefined) as the molecule, how does the “activity change, negative = inhibition” value read?
Its value is -11.3% (inactive).

With `COCCNc1cc(-c2ccccc2)nc2cc(-c3cccc(F)c3)nn12` as the molecule, how does the Potency read?
Its Potency is 18.3 µM (active).

Which “activity change, negative = inhibition” value does the source give for `CCN(CC)CCN1C(=O)C2C(C(=O)Nc3ccc(Br)cc3)C3C=CC2(O3)C1C(=O)NC1CCCCC1` (centres undefined) here?
Its value is 24.9% (inactive).

With `COc1cc(/C=C2\SC(=O)NC2=O)ccc1OCc1ccc(Cl)nc1` as the molecule, how does the “activity change, negative = inhibition” value read?
Its value is 13.8% (inactive).

For `O=C(N/N=C/c1cc(Cl)cc([N+](=O)[O-])c1O)C(O)(c1ccccc1)c1ccccc1`, which Potency is on record?
The Potency was 16.4 µM (active).

For `CCN(CC)C(=O)c1sc(NC(=O)c2ccco2)c(C#N)c1C`, which “activity change, negative = inhibition” value is on record?
The value was 3.83% (inactive).

With `C=CCC[C@H](Cc1ccc(F)cc1)C(=O)OC[C@@H](NC(=O)[C@@H](CC=C)CC(=O)N[C@H](CO)Cc1ccccc1)C(C)(C)C` as the molecule, how does the “activity change, negative = inhibition” value read?
Its value is 0% (inactive).

Which “activity change, negative = inhibition” value does the source give for `CN(C)C(=O)CCc1ccc2c3c([nH]c2c1)[C@]1(C)[C@@H](C(=O)N2CCCCC2)C[C@H](CC(=O)NCCC2=CCCCC2)C(=O)N1CC3` here?
Its value is 1.15% (inactive).

Which “activity change, negative = inhibition” value does the source give for `Cc1nn(-c2ccccc2)c(C)c1C(=O)OCC(=O)NC(=O)NC1CCCCC1` here?
The value was -26.1% (inactive).

Which Potency does the source give for `Cc1cccc(NC(=O)N(Cc2cc3cc(C)cc(C)c3[nH]c2=O)CC2COCCO2)c1` (centres undefined) here?
The Potency was 11.6 µM (active).

Which “activity change, negative = inhibition” value does the source give for `CC(=O)Nc1ccc(NS(=O)(=O)c2ccc3c(c2)NC(=O)CC(=O)N3)cc1` here?
The value was 2.13% (inactive).

Which “activity change, negative = inhibition” value does the source give for `OC(CNCCc1ccc(Cl)cc1Cl)COc1ccccc1` (centres undefined) here?
The value was -0.165% (inactive).

With `O=C(CCN1C(=O)c2ccccc2C1=O)Nc1ccncc1` as the molecule, how does the “activity change, negative = inhibition” value read?
The value was 0% (inactive).

With `O=C(CSc1nc2ccccc2c(=O)[nH]1)Nc1nc(-c2ccc(Br)cc2)cs1` as the molecule, how does the “activity change, negative = inhibition” value read?
The value was 0% (inactive).

For `COc1ccc(C)cc1NC(=O)C(OC(=O)c1cccc(S(=O)(=O)N(C)c2ccccc2)c1)c1ccccc1` (centres undefined), which “activity change, negative = inhibition” value is on record?
The value was -3.11% (inactive).

With `Cc1ccn2c(=O)c(NC(=O)c3cccc4ccccc34)c(C)nc2c1` as the molecule, how does the Potency read?
Its Potency is 5.17 µM (active).

Which “activity change, negative = inhibition” value does the source give for `CC(Oc1ccc(F)cc1)C(=O)Nc1cc(S(=O)(=O)N2CCOCC2)ccc1N1CCN(C)CC1` (centres undefined) here?
Its value is 4.53% (inactive).

For `O=C(CN1C(=O)c2ccccc2S1(=O)=O)NC1CCCCC1`, which “activity change, negative = inhibition” value is on record?
The value was 11% (inactive).

Which “activity change, negative = inhibition” value does the source give for `Cc1cc(C(=O)Nc2c(C)nn(Cc3ccccc3)c2C)on1` here?
Its value is 3.72% (inactive).

Which “activity change, negative = inhibition” value does the source give for `CCc1ccc(OCC(=O)N(Cc2ccccc2)C2CCS(=O)(=O)C2)cc1` (centres undefined) here?
Its value is -4% (inactive).

For `Cc1ccc(C)c(N2CCN(C(=O)Cn3ncn4cccc4c3=O)CC2)c1`, which “activity change, negative = inhibition” value is on record?
The value was -9.5% (inactive).

For `O=C(CCCCCn1c(=S)[nH]c2cc3c(cc2c1=O)OCO3)N1CCN(c2ccc(F)cc2)CC1`, which “activity change, negative = inhibition” value is on record?
Its value is 2.97% (inactive).

With `Cc1ccccc1NC(=S)NC(=O)Cc1ccc(Cl)cc1` as the molecule, how does the “activity change, negative = inhibition” value read?
Its value is 1.58% (inactive).

For `COc1ccc(-c2c(C)cc3oc(=O)cc(-c4ccccc4)c3c2C)cc1C=O`, which Potency is on record?
The Potency was 25.9 µM (active).

Which “activity change, negative = inhibition” value does the source give for `COc1cc(C2CC(=O)Oc3cc(OC)c(OC)c(OC)c32)cc(OC)c1OC` (centres undefined) here?
Its value is 17.8% (inactive).

With `CCC(=O)N1CCCc2ccccc21` as the molecule, how does the “activity change, negative = inhibition” value read?
The value was 14.5% (inactive).

Which “activity change, negative = inhibition” value does the source give for `O=C(N[C@@H]1C/C=C\C[C@@H](CC(=O)N(CCO)Cc2ccccc2)C(=O)N[C@H](Cc2ccccc2)COC1=O)OCC1c2ccccc2-c2ccccc21` here?
The value was 6.07% (inactive).

Which “activity change, negative = inhibition” value does the source give for `O=C(COc1ccc(F)cc1Br)NCC1COc2ccccc2O1` (centres undefined) here?
The value was -0.0293% (inactive).

For `C=CCn1c(SCC(=O)NC)nnc1C12CC3CC(CC(C3)C1)C2`, which “activity change, negative = inhibition” value is on record?
The value was -14.1% (inactive).

With `Cc1ccc2nc(SCC(=O)Nc3cccc4ccccc34)nc(=O)n2c1` as the molecule, how does the “activity change, negative = inhibition” value read?
The value was 12.8% (inactive).

For `COc1ccc(/C=C/C(=O)NC(=S)N2CCCC(C(N)=O)C2)cc1` (centres undefined), which “activity change, negative = inhibition” value is on record?
Its value is 12.9% (inactive).

Which “activity change, negative = inhibition” value does the source give for `O=C(CSc1ncn[nH]1)Nc1ccc(Br)cc1Br` here?
The value was 18% (inactive).

With `O=C(CCNC(=O)c1ccccc1Cl)NN=Cc1ccco1` as the molecule, how does the “activity change, negative = inhibition” value read?
Its value is 2.44% (inactive).

With `COCCN(Cc1ccccc1)C(=O)Cc1ccc(S(=O)(=O)N2CCOCC2)s1` as the molecule, how does the “activity change, negative = inhibition” value read?
The value was 14.1% (inactive).

With `CC(C)CCn1c(CN(C)Cc2ccccc2)nc2c1c(=O)n(C)c(=O)n2C` as the molecule, how does the Potency read?
Its Potency is 20.6 µM (active).

For `O=C(NCC(c1ccco1)N1CCc2ccccc21)c1cccc(F)c1` (centres undefined), which “activity change, negative = inhibition” value is on record?
The value was -6.47% (inactive).

Which “activity change, negative = inhibition” value does the source give for `Cc1cc(C)c(NC(=O)CS(=O)CC(=O)Nc2cccnc2)c(C)c1` (centres undefined) here?
The value was -1.59% (inactive).

With `COc1ccccc1C(=O)NCCC(=O)NCC(c1ccco1)N1CCCCC1` (centres undefined) as the molecule, how does the “activity change, negative = inhibition” value read?
The value was 10.2% (inactive).
